# Data published in PubChem BioAssay (EPA / NIEHS).
# Several values for one entry are separate records, joined by “and”; a condition that tells them apart may be missing. Equal entries are not always repeated. Activity calls are given as the source filed them. Rule for the calls: active = hit-call score of the fitted dose curve at least 0.9, where 1 is the maximum; inactive = score below 0.9.
# Test system: TTR (gene 7276)
# Experiment: CCTE_GLTED_hTTR_0.125uM: CCTE's human Transthyretin (hTTR) Inhibition Assay, with 0.125uM TTR, Great Lakes Toxicology and Ecology Division (GLTED) Lab (AID 2284431)
# Description: CCTE_GLTED_hTTR is a cell-free, single-readout assay designed to test the chemicals' ability to displace T4 from the human transthyretin (TTR) protein. TTR (at 0.125uM or 0.5uM) is incubated in presence of test chemical for 2 hours during which disrupting chemicals displace ANSA from the TTR protein. Results read fluorescence at 380 excitation and 475 emission.CCTE_GLTED_hTTR_0.125uM is the assay component measured from the CCTE_GLTED_hTTR assay. It is designed to make measurements of fluorescent polarization, using a form of binding reporter, as detected with Fluorescence signals by Fluorescence technology.Data from the assay component CCTE_GLTED_hTTR_0.125uM was analyzed at the assay endpoint CCTE_GLTED_hTTR_0.125uM in the positive analysis fitting direction relative to DMSO as the negative control and baseline of activity. Using a type of binding reporter, loss-of-signal activity can be used to understand a chemical's ability to displace T4 from transthyretin. To generalize the intended target to other relatable targets, this assay endpoint is annotated to the 'transporter' intended target family, where the subfamily is 'hormone carrier protein'.
# Human transthyretin (TTR) assay, developed at Great Lakes Toxicology and Ecology Division (GLTED) within the EPA's Center for Computational Toxicology and Exposure (CCTE), is designed to test the chemicals' ability to displace T4 from the TTR protein. TTR (0.125uM) is incubated in presence of test chemical for 2 hours during which disrupting chemicals displace ANSA from the TTR protein. Results read fluorescence at 380 excitation and 475 emission.
row,SMILES,AC50
1,O=C1OC(c2ccc(O)cc2)(c2ccc(O)cc2)c2ccccc21,0.056 µM (active)
2,S=c1[nH]c2ccccc2s1,4.06 µM (active)
3,O=C(NS(=O)(=O)/C=C/c1cccs1)c1ccc(F)cc1Br,7.75 µM (active)
4,O=C1c2c(O)cccc2Cc2cccc(O)c21,22 µM (active)
5,Cc1c(C)c2c(c(C)c1O)CCC(C)(COc1ccc(CC3SC(=O)NC3=O)cc1)O2 (configuration not stated),2.31 µM (active)
6,CCC(C)N(C)C(=O)c1cc2ccccc2c(-c2ccccc2Cl)n1 (configuration not stated),27.1 µM (active)
7,O=Cc1ccccc1C=O,0.121 µM (active)
8,Cc1cc(Cc2ccc(N)c(C)c2)ccc1N,9.71 µM (active)
9,O=C(O)c1[nH]n(-c2ccc(S(=O)(=O)O)cc2)c(=O)c1N=Nc1ccc(S(=O)(=O)O)cc1,17.8 µM (active)
10,CCCCc1nc2cccnc2n1Cc1ccc(-c2ccccc2-c2nnn[nH]2)cc1,7.22 µM (active)
11,CC(=O)CC(c1ccccc1)c1c(O)c2ccccc2oc1=O (configuration not stated),7.34 µM (active) and 4.39 µM (active)
12,CCCCCCCCCCCCCCOS(=O)(=O)O,1.9 µM (active)
